PubChem BioAssay (EPA / NIEHS)
Records with an inconclusive call do not appear. Activity calls are given as the source filed them. The calls were made as follows, unless noted: active = hit-call score of the fitted dose curve at least 0.9, where 1 is the maximum; inactive = score below 0.9.

Legend:
[1] = ATG_TAL_CIS: Attagene CIS-FACTORIAL HepG2 Assay for human TAL Basal Promoter (AID 2282966); settings: HepG2 Attagene cis-factorial TAL promoter reporter; actives raise or lower the signal;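 also: background control endpoint measuring basal TAL promoter reporter mRNA not a specific factor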
In short: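 Fluorescence of labelled reporter cDNA fragments, resolved by capillary electrophoresis, gave the readout. Human HepG2 liver cells carried transiently transfected cis-element reporter units and were treated for 24 hours; activity was fitted bidirectionally against DMSO.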

[2] = ATG_TGFb_CIS: Attagene CIS-FACTORIAL HepG2 Assay for human Transforming Growth Factor (TGF) (AID 2282967); settings: HepG2 Attagene CIS TGFb reporter, mRNA transcription; actives raise or lower the signal
In short: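 Multiplexed cis-reporter HepG2 system, 24 h treatment; mRNA induction read by fluorescence after RT-PCR and CE; DMSO negative control, bidirectional curve fitting.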

[3] = ATG_VDRE_CIS: Attagene CIS-FACTORIAL HepG2 Assay for human Vitamin D Receptor Element (VDRE) (AID 2282968); settings: HepG2 VDRE cis-reporter transcription, actives raise or lower the signal
In short: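 RT-PCR/CE readout of reporter mRNA; HepG2, transient transfection, 24 h dosing; DMSO baseline; bidirectional analysis.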

[4] = target: X-box-binding protein 1 (Homo sapiens) (UniProt P17861); assay: ATG_Xbp1_CIS: Attagene CIS-FACTORIAL HepG2 Assay for human X-box Binding Protein 1 (XBP1) (AID 2282972); settings: HepG2 XBP1 cis-element reporter, Attagene multiplex; actives raise or lower the signal
X-box-binding protein 1 (Homo sapiens), sequence (P17861 whole entry, looked up, the tested form may be a part): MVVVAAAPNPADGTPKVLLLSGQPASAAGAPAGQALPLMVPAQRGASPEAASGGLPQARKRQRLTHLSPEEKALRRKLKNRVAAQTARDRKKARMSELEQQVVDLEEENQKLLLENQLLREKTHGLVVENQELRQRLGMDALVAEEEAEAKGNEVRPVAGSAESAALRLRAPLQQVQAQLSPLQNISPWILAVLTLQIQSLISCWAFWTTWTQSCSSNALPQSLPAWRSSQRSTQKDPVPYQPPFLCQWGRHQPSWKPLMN
In short: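 Fluorescence-labelled cDNA fragments from reporter transcripts, separated by capillary electrophoresis, give the signal. Source: HepG2 cells transfected with promoter-driven reporter units, harvested 24 h post-dose. DMSO served as reference for bidirectional curve fitting.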

[5] = ATG_M_19_TRANS: Attagene TRANS-FACTORIAL HepG2 Assay for M19 Transcription Factor (Internal Marker) (AID 2282974; active = hit-call score of the fitted dose curve at least 0.9, where 1 is the maximum); settings: HepG2 Attagene TRANS-FACTORIAL M19 internal marker reporter
In short: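 Transfected HepG2 (GAL4-UAS MRTUs), 24 h compound, TriZol RNA, DNase-treated RT, reporter PCR, FAM label, HpaI digest, CE fluorescence; gain vs DMSO.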

[6] = ATG_GAL4_TRANS: Attagene TRANS-FACTORIAL HepG2 Assay for GAL4 (Internal Marker) (AID 2282976; active = hit-call score of the fitted dose curve at least 0.9, where 1 is the maximum); settings: HepG2 Attagene TRANS GAL4 internal marker reporter
In short: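 First, HepG2 cells were transfected with reporter units under GAL4-UAS control. Next, they were treated with chemical for 24 h. Finally, RNA was reverse-transcribed, PCR-amplified, FAM-labelled and resolved by capillary electrophoresis, with induction scored against DMSO.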

[7] = target: Steroid hormone receptor ERR1 (Homo sapiens) (UniProt P11474); assay: ATG_ERRa_TRANS: Attagene TRANS-FACTORIAL HepG2 Assay for human Estrogen-Related Receptor alpha (ERRa) (AID 2282971; active = hit-call score of the fitted dose curve at least 0.9, where 1 is the maximum); settings: HepG2 Attagene TRANS reporter, ERRa transactivation
Steroid hormone receptor ERR1 (Homo sapiens), sequence (P11474 whole entry, looked up, the tested form may be a part): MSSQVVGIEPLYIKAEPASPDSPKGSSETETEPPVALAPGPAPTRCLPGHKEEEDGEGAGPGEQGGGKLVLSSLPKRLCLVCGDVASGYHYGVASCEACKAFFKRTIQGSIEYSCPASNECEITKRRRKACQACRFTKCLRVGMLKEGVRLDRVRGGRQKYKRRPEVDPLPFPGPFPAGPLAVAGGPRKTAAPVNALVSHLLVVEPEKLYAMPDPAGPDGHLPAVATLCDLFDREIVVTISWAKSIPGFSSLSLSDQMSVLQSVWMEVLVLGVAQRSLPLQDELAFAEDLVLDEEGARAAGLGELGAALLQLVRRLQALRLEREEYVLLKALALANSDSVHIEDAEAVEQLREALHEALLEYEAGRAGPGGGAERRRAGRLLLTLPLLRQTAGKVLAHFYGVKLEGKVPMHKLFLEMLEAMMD
In short: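 Reporter transcript induction was quantified by RT-PCR and capillary electrophoresis of FAM-labelled, HpaI-cut products after 24 h treatment of HepG2 cells carrying transiently transfected GAL4-UAS reporter units and an exogenous ERRa-Gal4 fusion; activity scored as increase over DMSO.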

[8] = target: Estrogen-related receptor gamma (Homo sapiens) (UniProt P62508); assay: ATG_ERRg_TRANS: Attagene TRANS-FACTORIAL HepG2 Assay for human Estrogen-Related Receptor gamma (ERRg) (AID 2282977; active = hit-call score of the fitted dose curve at least 0.9, where 1 is the maximum;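 also: hits increase reporter signal over DMSO so potencies reflect activators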); settings: HepG2 Attagene TRANS reporter, ERRg transactivation
Estrogen-related receptor gamma (Homo sapiens), sequence (P62508 whole entry, looked up, the tested form may be a part): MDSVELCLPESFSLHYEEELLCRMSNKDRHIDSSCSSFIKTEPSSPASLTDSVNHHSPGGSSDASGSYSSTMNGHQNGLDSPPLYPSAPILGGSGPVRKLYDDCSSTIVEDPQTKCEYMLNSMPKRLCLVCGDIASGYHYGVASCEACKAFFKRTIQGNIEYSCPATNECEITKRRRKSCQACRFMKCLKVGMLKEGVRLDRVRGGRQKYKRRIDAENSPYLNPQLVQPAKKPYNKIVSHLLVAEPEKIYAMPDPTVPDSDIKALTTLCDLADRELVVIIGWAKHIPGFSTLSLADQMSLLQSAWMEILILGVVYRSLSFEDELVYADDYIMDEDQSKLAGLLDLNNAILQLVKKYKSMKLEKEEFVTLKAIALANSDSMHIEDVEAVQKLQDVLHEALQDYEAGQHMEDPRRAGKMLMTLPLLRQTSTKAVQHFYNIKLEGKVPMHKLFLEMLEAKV
In short: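 Transfect HepG2 with multiple GAL4-UAS reporter transcription units; dose chemicals 24 h; isolate RNA, reverse-transcribe with oligo(dT), PCR-amplify, label with 6-FAM, digest with HpaI; size fragments by capillary electrophoresis. DMSO serves as negative control.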

Measured: AC50

CC1=NC(C)OC1C (stereo unspecified)
active: [3] 9.63 µM
not listed: [7] | [8]
inactive: all other assays above

c1c[nH]cn1
not listed: [7] | [8]
inactive: all other assays above

FC(F)=C(F)OC(F)(F)C(F)(F)C(F)(F)F
not listed: [7] | [8]
inactive: all other assays above

CC=C1CC2C=CC1C2 (stereo unspecified)
inactive: [1] | [2] | [3] | [4] | [5]

O=C(O)CC(C(=O)O)C(CC(=O)O)C(=O)O (stereo unspecified)
inactive: [1] | [2] | [3] | [4] | [5]

CC1(C)[C@H]2CC[C@]1(C)C(=O)C2
not listed: [5]
inactive: all other assays above

CN(C)c1ccc(C(=N)c2ccc(N(C)C)cc2)cc1
inactive: [1] | [2]
active: [3] 1.29 µM | [4] 1.21 µM

CC(=O)OCC(C)OC(C)=O (stereo unspecified)
inactive: [1] | [2] | [3] | [4] | [5]

CC(=O)[C@H]1[C@H](C#N)C[C@H]2[C@@H]3CC=C4C[C@@H](O)CC[C@]4(C)[C@H]3CC[C@@]21C
inactive: [1] | [2] | [3] | [4] | [5]

O=C(O)c1cc2ccccc2nc1C(=O)O
inactive: [1] | [2] | [3] | [4]

CCCCCCCCCCCSCC(=O)O
active: [1] 100 µM | [2] 100 µM | [3] 80.2 µM | [4] 100 µM
inactive: [5] | [6]

OCCCS
not listed: [7] | [8]
inactive: all other assays above

CC(C)=CC1CC(C)CCO1 (stereo unspecified)
inactive: [1] | [2] | [3] | [4]

CC=CCO
inactive: [1] | [2] | [3] | [4]

O=C(c1ccccc1)c1ccc(O)c(O)c1O
not listed: [4] | [5]
inactive: all other assays above

O=C(O)CCCCCCCCCC(=O)O
not listed: [5]
inactive: all other assays above
